# PubChem BioAssay (NCATS)
# Several values for one entry are separate records, joined by “and”; a condition that tells them apart may be missing. Equal values may be shown once. Inconclusive results are not listed. Some compounds were tested as several samples or in several runs, with calls that do not always agree. Activity calls are given as the source filed them. Unless noted, calls follow the shape of the full dose curve.
# Assays:
# [1] = Cell Viability - BJ (AID 421); details: BJ fibroblast viability, qHTS;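 also: potency is read from the fitted curve at half-maximal effect; cells exposed to compound for 40 hours at 37 °C before readout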
# In short: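 Normal human BJ foreskin fibroblasts, 1500/well in complete medium, treated 40 hr at 37 °C. Cellular ATP by CellTiter-Glo luminescence; normalized to DMSO and 100 uM tamoxifen, AC50 from Hill fit.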
# [2] = Cell Viability - HepG2 (AID 433); details: qHTS;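 also: potency is read from the fitted curve at half-maximal effect; potency for ATP loss meaning cytotoxicity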
# In short: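 HepG2 hepatocellular carcinoma cells (1500/well) were treated with compounds for 40 h at 37 °C in complete medium; intracellular ATP was read by CellTiter-Glo luminescence. Data were normalized to DMSO and 100 uM tamoxifen, and AC50 came from Hill fits.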
# [3] = Cell Viability - MRC5 (AID 434); details: MRC5 lung fibroblast viability, qHTS;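 also: potency is read from the fitted curve at half-maximal effect; potency reflects cytotoxicity seen as loss of intracellular ATP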
# In short: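 AC50 values come from Hill-equation fits of intracellular ATP loss, measured by CellTiter-Glo luminescence. Normal lung fibroblasts (MRC5) had 40 hr compound treatment at 37 C, normalized between DMSO and 100 uM tamoxifen.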
# [4] = Cell Viability - SK-N-SH (AID 435); details: SK-N-SH neuroblastoma cell viability qHTS;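 also: potency is read from the fitted curve at half-maximal effect; compound exposure lasted 40 h at 37 °C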
# In short: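 SK-N-SH human neuroblastoma cells (1500/well) were exposed to compounds in complete medium for 40 h at 37 °C, and intracellular ATP was then measured by CellTiter-Glo luminescence. AC50 was taken from Hill fits, normalized to DMSO and 100 uM tamoxifen.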
# [5] = target: Cytochrome P450 1A2 (Homo sapiens) (UniProt P05177); assay: p450-cyp1a2 (AID 410); details: recombinant CYP1A2, luciferin-ME demethylation, luminescence; series mostly up to 57 µM; also: potency is read from the fitted curve at half-maximal effect;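 as to activity change, negative = inhibition: -100% = full effect of reference inhibitor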
# Cytochrome P450 1A2 (Homo sapiens), sequence (P05177 whole entry, looked up): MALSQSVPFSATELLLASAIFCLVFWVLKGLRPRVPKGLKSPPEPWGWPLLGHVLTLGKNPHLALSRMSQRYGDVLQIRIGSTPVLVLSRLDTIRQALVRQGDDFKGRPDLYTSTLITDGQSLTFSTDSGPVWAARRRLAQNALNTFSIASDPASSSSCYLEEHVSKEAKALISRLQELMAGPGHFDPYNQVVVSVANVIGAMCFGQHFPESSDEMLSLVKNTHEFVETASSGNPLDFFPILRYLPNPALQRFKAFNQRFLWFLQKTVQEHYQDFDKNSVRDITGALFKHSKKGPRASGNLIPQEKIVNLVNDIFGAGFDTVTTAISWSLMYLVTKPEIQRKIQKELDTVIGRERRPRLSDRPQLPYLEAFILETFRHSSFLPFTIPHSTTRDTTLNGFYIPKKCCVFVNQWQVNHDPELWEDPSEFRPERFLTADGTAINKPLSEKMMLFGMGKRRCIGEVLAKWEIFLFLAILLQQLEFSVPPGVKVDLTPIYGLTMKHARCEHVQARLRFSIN
# In short: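 Read-out is luminescence from luciferin produced by CYP1A2 demethylation of Luciferin-ME (100uM, at Km). Detection reagent stopped the 60 min NADPH-dependent reaction; signals were normalized to 57 uM furafylline.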
# [6] = Cell Viability - Jurkat (AID 426;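 active = dose-dependent loss of cell ATP signal giving a full or clear fitted curve, ranked by lower potency value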; also: potency is read from the fitted curve at half-maximal effect); details: qHTS
# In short: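 Cytotoxicity was scored as loss of cellular ATP, measured by luciferase-based luminescence, in Jurkat clone E6-1 cells after 40 h compound treatment; tamoxifen and doxorubicin served as positive controls.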
# [7] = Cell Viability - Hek293 (AID 427;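 active = compounds whose dose-response curve shows a full or clear partial loss of cell viability, called from curve shape rather than a numeric limit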;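 also: potency is read from the fitted curve at half-maximal effect; cells exposed to compound for 40 hours at 37 °C before reading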); details: qHTS
# In short: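 HEK293 cells in complete medium were exposed to compound for 40 hr at 37 °C, then cellular ATP was read by CellTiter-Glo luminescence. Data were normalized to DMSO (basal) and 100 uM tamoxifen (100% inhibition), and AC50 came from Hill fits.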
# [8] = AP1 Signaling Pathway (AID 357; active = well fitted curve in either direction with a large enough effect, not every such curve was filed as active; also: % is scaled to controls: 0 for no effect and ±100 for the full control effect); details: ME-180 AP-1-bla reporter, EGF-induced, beta-lactamase ratio, 5 h; at 38 µM (top of the series)
# In short: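 ME-180 cells with beta-lactamase reporter under AP-1 response element, stimulated with EC50 EGF; compounds tested in titration series, 5 h at 37 °C. CCF4 substrate added 2.5 h at room temperature; 460/530 nm emission ratio gave %activity and AC50.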
# [9] = Stat Signaling Pathway (AID 446; active = well fitted curve in either direction with a large enough effect, not every such curve was filed as active;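 also: ME-180 cervical cancer cells given 40 pM IL-6 alongside compound; SIE-controlled beta-lactamase reporter measured as 460/530 nm FRET emission ratio; % is scaled to controls: 0 for no effect and ±100 for the full control effect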); details: ME-180 (cervical carcinoma) SIE beta-lactamase reporter, IL-6 stimulated, 5 h; at 38 µM (top of the series)
# In short: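 Normalization used AC90 stimulation (300 pM IL-6) and AC90 inhibition (125 nM pan-JAK inhibitor at 40 pM IL-6). The underlying signal is SIE-driven beta-lactamase in ME-180 cells after 5 h IL-6 exposure with compound.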
# [10] = NFAT Signaling Pathway (AID 444; active = well fitted curve in either direction with a large enough effect, not every such curve was filed as active;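 also: carbachol stimulus at about its EC50 of 1 µM final; % is scaled to controls: 0 for no effect and ±100 for the full control effect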); details: Jurkat NFAT-bla M1, carbachol, beta-lactamase ratio, 5 h; at 38 µM (top of the series)
# In short: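 Read-out: CCF4 FRET ratio (460 nm/530 nm) after 1 h RT dye loading, used for %activity and AC50 from titration series. Cells: Jurkat NFAT-β-lactamase/M1 line, treated with compound plus 1 uM carbachol for 5 h, 37 °C.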
compound,measurement,setting,value
COc1ccc(C(c2ccc(OC)cc2)C(Cl)(Cl)Cl)cc1,Potency,[1],> 92 µM (inactive)
same,Potency,[2],> 92 µM (inactive)
same,Potency,[3],> 92 µM (inactive)
same,Potency,[4],> 92 µM (inactive)
COC(=O)[C@@H](N)CCCN=C(N)N[N+](=O)[O-],Potency,[5],inactive
c1cc2ccc3cccc4ccc(c1)c2c34,Potency,[1],> 92 µM (inactive)
same,Potency,[6],> 92 µM (inactive)
same,Potency,[7],> 92 µM (inactive)
same,Potency,[2],> 92 µM (inactive)
same,Potency,[3],> 92 µM (inactive)
same,Potency,[4],> 92 µM (inactive)
O=[N+]([O-])c1cc([N+](=O)[O-])c2ccccc2c1,Potency,[1],> 92 µM (inactive)
same,Potency,[6],> 92 µM (inactive)
same,Potency,[7],> 92 µM (inactive)
same,Potency,[2],> 92 µM (inactive)
same,Potency,[3],> 92 µM (inactive)
same,Potency,[4],> 92 µM (inactive)
S=C(NC1CCCCC1)N1CCC(c2cnc[nH]2)CC1,"activity change, negative = inhibition",[8],-10.5% (inactive)
same,"activity, negative = inhibition",[9],6.17% (inactive)
CCCCCCCCc1ccc(O)cc1,Potency,[1],> 92 µM (inactive)
same,Potency,[6],> 92 µM (inactive)
same,Potency,[7],> 92 µM (inactive)
same,Potency,[2],> 92 µM (inactive)
same,Potency,[3],> 92 µM (inactive)
same,Potency,[4],> 92 µM (inactive)
CC(C)(O)C(=O)Nc1ccc([N+](=O)[O-])c(C(F)(F)F)c1,Potency,[1],> 92 µM (inactive)
same,Potency,[6],> 92 µM (inactive)
same,Potency,[7],> 92 µM (inactive)
same,Potency,[2],> 92 µM (inactive)
same,Potency,[3],> 92 µM (inactive)
same,Potency,[4],> 92 µM (inactive)
COc1ccc(C(=O)c2c(C)n(CCN3CCOCC3)c3cc(I)ccc23)cc1,Potency,[5],15.8 µM (active)
O=S(=O)(c1ccc(Cl)cc1)c1ccc(Cl)cc1,Potency,[1],> 92 µM (inactive)
same,Potency,[6],> 92 µM (inactive)
same,Potency,[7],> 92 µM (inactive)
same,Potency,[2],> 92 µM (inactive)
same,Potency,[3],> 92 µM (inactive)
same,Potency,[4],> 92 µM (inactive)
Nc1ccc(Cl)cc1,Potency,[1],> 92 µM (inactive)
same,Potency,[6],> 92 µM (inactive)
same,Potency,[7],> 92 µM (inactive)
same,Potency,[2],> 92 µM (inactive)
same,Potency,[3],> 92 µM (inactive)
same,Potency,[4],> 92 µM (inactive)
Nc1ccc(Cl)cc1N,Potency,[1],> 92 µM (inactive)
same,Potency,[6],4.05 µM (active)
same,Potency,[7],> 92 µM (inactive)
same,Potency,[3],> 92 µM (inactive)
O=[N+]([O-])c1c(Cl)c(Cl)cc(Cl)c1Cl,Potency,[1],> 92 µM (inactive)
same,Potency,[6],> 92 µM (inactive)
same,Potency,[7],> 92 µM (inactive)
same,Potency,[2],> 92 µM (inactive)
same,Potency,[3],> 92 µM (inactive)
same,Potency,[4],> 92 µM (inactive)
O=[N+]([O-])c1c2ccccc2cc2ccccc12,Potency,[1],> 92 µM (inactive)
same,Potency,[6],> 92 µM (inactive)
same,Potency,[7],> 92 µM (inactive)
same,Potency,[2],> 92 µM (inactive)
same,Potency,[3],> 92 µM (inactive)
same,Potency,[4],> 92 µM (inactive)
Cc1cc(O)ccc1Cl,Potency,[1],> 92 µM (inactive)
same,Potency,[6],> 92 µM (inactive)
same,Potency,[7],> 92 µM (inactive)
same,Potency,[2],> 92 µM (inactive)
same,Potency,[3],> 92 µM (inactive)
same,Potency,[4],> 92 µM (inactive)
O=C(O)COc1ccccc1,Potency,[1],> 92 µM (inactive)
same,Potency,[6],> 92 µM (inactive)
same,Potency,[7],> 92 µM (inactive)
same,Potency,[2],> 92 µM (inactive)
same,Potency,[3],> 92 µM (inactive)
same,Potency,[4],> 92 µM (inactive)
C1CCC(NC2CCCCC2)CC1,Potency,[1],> 92 µM (inactive)
same,Potency,[6],> 92 µM (inactive)
same,Potency,[7],> 92 µM (inactive)
same,Potency,[2],> 92 µM (inactive)
same,Potency,[3],> 92 µM (inactive)
same,Potency,[4],> 92 µM (inactive)
CCOP(=O)(NC(C)C)Oc1ccc(SC)c(C)c1 (centres undefined),Potency,[1],> 92 µM (inactive)
same,Potency,[6],> 92 µM (inactive)
same,Potency,[2],> 92 µM (inactive)
same,Potency,[3],> 92 µM (inactive)
same,Potency,[4],> 92 µM (inactive)
O=C(O)C(Cl)Cl,Potency,[1],> 92 µM (inactive)
same,Potency,[6],> 92 µM (inactive)
same,Potency,[7],> 92 µM (inactive)
same,Potency,[2],> 92 µM (inactive)
same,Potency,[3],> 92 µM (inactive)
same,Potency,[4],> 92 µM (inactive)
CN(C)NC(=O)CCC(=O)O,Potency,[1],> 92 µM (inactive)
same,Potency,[6],> 92 µM (inactive)
same,Potency,[7],> 92 µM (inactive)
same,Potency,[2],> 92 µM (inactive)
same,Potency,[3],> 92 µM (inactive)
same,Potency,[4],> 92 µM (inactive)
CCCCOC(=O)c1ccccc1C(=O)OCc1ccccc1,Potency,[1],> 92 µM (inactive)
same,Potency,[6],> 92 µM (inactive)
same,Potency,[7],> 92 µM (inactive)
same,Potency,[2],> 92 µM (inactive)
same,Potency,[3],> 92 µM (inactive)
same,Potency,[4],> 92 µM (inactive)
OCCCBr,Potency,[1],> 92 µM (inactive)
same,Potency,[6],> 92 µM (inactive)
same,Potency,[7],> 92 µM (inactive)
same,Potency,[2],> 92 µM (inactive)
same,Potency,[3],> 92 µM (inactive)
same,Potency,[4],> 92 µM (inactive)
CCCCC(CC)COC(=O)c1ccccc1C(=O)OCC(CC)CCCC (centres undefined),Potency,[1],> 92 µM (inactive)
same,Potency,[6],> 92 µM (inactive)
same,Potency,[7],> 92 µM (inactive)
same,Potency,[2],> 92 µM (inactive)
same,Potency,[3],> 92 µM (inactive)
same,Potency,[4],> 92 µM (inactive)
CC(=O)[O][Hg][c]1ccccc1,Potency,[1],5.56 µM (active)
same,Potency,[6],0.47 µM (active)
same,Potency,[7],2.24 µM (active)
same,Potency,[2],25.1 µM (active)
same,Potency,[3],10.9 µM (active)
same,Potency,[4],2.17 µM (active)
C=CC(=O)NCNC(=O)C=C,Potency,[1],> 92 µM (inactive)
same,Potency,[6],> 92 µM (inactive)
same,Potency,[7],> 92 µM (inactive)
same,Potency,[2],> 92 µM (inactive)
same,Potency,[3],> 92 µM (inactive)
same,Potency,[4],> 92 µM (inactive)
COC(C)(C)CCCC(C)C/C=C/C(C)=C/C(=O)OC(C)C (centres undefined),Potency,[1],> 92 µM (inactive)
same,Potency,[6],> 92 µM (inactive)
same,Potency,[7],> 92 µM (inactive)
same,Potency,[2],> 92 µM (inactive)
same,Potency,[3],> 92 µM (inactive)
same,Potency,[4],> 92 µM (inactive)
Cc1nc(-c2ccc(-c3ccc(C(=O)N4CCc5cc6c(cc54)C4(CCN(C)CC4)CO6)cc3)c(C)c2)no1,Potency,[5],inactive and 39.8 µM (active)
CCOCCOC(C)=O,Potency,[1],> 92 µM (inactive)
same,Potency,[6],> 92 µM (inactive)
same,Potency,[7],> 92 µM (inactive)
same,Potency,[2],> 92 µM (inactive)
same,Potency,[3],> 92 µM (inactive)
same,Potency,[4],> 92 µM (inactive)
Cc1c(C(=O)c2cccc3ccccc23)c2cccc3c2n1[C@H](CN1CCOCC1)CO3,"activity change, negative = inhibition",[10],-21.8% (inactive)
